# Assay outcomes (PubChem)
# LYPLA1 counter: counter-screen for PME1 inhibitors: inhibitors of human LYPLA1 | O75608 | recombinant LYPLA1, FP-Rh probe fluorescence polarization | inhibition, % at 5.9 µM | hit rate 0.16% among 320,000 | AID 2174;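 active = inhibition above the mean of all tested compounds plus 3 SD, set per campaign, cut at about 14% in these data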;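 also: inhibitors block serine hydrolase probe labeling of LYPLA1 so polarization falls; 0% = enzyme with DMSO and 100% = wells lacking LYPLA1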
# Target sequence (O75608 whole entry, looked up): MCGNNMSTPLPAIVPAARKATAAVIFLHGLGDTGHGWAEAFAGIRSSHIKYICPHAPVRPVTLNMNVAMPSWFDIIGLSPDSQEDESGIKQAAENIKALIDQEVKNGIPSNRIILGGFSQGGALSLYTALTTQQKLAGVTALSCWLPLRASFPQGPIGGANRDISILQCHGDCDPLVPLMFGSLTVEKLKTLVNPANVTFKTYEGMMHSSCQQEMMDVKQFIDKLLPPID
# PME-1 inh: PME-1 (human) inhibition | Q9Y570 | recombinant PME-1, FP-Rh probe fluorescence polarization | hit rate 0.53% among 320,000 | inhibition, % at 5.9 µM;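 active = inhibition above the campaign mean of all compounds plus 3 SD, cut at about 26% in these data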;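 also: competitive labeling of PME-1 active site by serine hydrolase directed probe; 0% = PME-1 with DMSO and 100% = wells lacking PME-1 enzyme; inhibitors block probe labeling so polarization falls and inhibition rises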
# LYPLA2 counter: LYPLA2 (human) inhibition in PME1 counter-screen. O95372. recombinant LYPLA2, FP-Rh probe fluorescence polarization. inhibition, % at 5.9 µM. hit rate 0.38% among 320,000;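 active = inhibition above the screen-wide mean plus 3 SD, limit set per campaign, cut at about 26% in these data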;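 also: 0% = LYPLA2 with DMSO and 100% = wells lacking LYPLA2 enzyme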
# Target sequence (O95372 whole entry, looked up): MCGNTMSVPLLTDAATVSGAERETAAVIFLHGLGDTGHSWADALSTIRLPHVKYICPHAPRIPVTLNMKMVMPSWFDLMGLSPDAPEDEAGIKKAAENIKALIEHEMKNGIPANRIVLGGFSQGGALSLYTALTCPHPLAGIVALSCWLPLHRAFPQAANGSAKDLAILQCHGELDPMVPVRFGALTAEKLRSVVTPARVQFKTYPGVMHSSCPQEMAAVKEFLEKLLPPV
# Fam108B counter: Fam108B inhibition, counter-screen for RBBP9 inhibitors | recombinant Fam108B, FP-Rh probe fluorescence polarization | inhibition, % at 9.51 µM | hit rate 0.33% among 300,000 | AID 1947;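 active = inhibition above the screen mean inhibition plus 3 SD, computed separately per campaign, cut at about 18% in these data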;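 also: inhibitors lower polarization as less probe binds the enzyme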
# PAD4 FP inh: inhibitors of human PAD4; Q9UM07; recombinant PAD4, RCA probe fluorescence polarization; inhibition, % at 6.36 µM; hit rate 0.41% among 330,000; AID 485272;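 active = percent inhibition above a cutoff equal to the mean of all tested compounds plus 3 SD, cut at about 15% in these data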;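 also: 0% = PAD4 with RCA probe and DMSO and 100% = probe without PAD4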
# GSTO1 inh: blocks human GSTO1 in RBBP9 counter-screen; P78417; recombinant GSTO1, activity-based probe fluorescence polarization; inhibition, % at 5.96 µM; hit rate 1.1% among 300,000;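 active = inhibition above the campaign mean inhibition plus 3 SD, cut at about 35% in these data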;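 also: 0% = GSTO1-1 with DMSO and 100% = wells lacking GSTO1-1 enzyme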
# Target sequence (P78417 whole entry, looked up): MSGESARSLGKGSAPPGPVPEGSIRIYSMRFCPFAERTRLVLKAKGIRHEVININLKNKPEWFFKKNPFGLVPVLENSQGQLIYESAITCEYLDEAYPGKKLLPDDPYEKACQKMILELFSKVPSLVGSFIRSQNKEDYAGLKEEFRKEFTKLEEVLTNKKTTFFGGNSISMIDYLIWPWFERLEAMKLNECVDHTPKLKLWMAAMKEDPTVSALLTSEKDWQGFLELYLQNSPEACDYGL
# Fam108b inh conf: Fam108b (mouse) hydrolase inhibition, confirmation assay; inhibition, % at 9.51 µM; shares compounds with Fam108B counter; hit rate 44% among 930; AID 1978; recombinant Fam108b, FP-Rh probe fluorescence polarization;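 active = inhibition above a limit from the primary screen, the mean over all compounds plus 3 SD, cut at about 19% in these data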;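 also: 0% = median of active Fam108b wells and 100% = catalytically dead S170A mutant; inhibitors free the probe so polarization falls as inhibition rises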
# Fam108b inh: inhibits mouse Fam108b in gel-based ABPP; shares compounds with Fam108B counter; recombinant Fam108b, fluorophosphonate probe; inhibition, % at 20 µM; hit rate 44% among 260; AID 588649; in the data active = inhibition above about 40%
# GSTO1 inh conf: confirmation of human GSTO1 inhibitors. hit rate 54% among 2,400. shares compounds with GSTO1 inh. recombinant GSTO1, probe fluorescence polarization. inhibition, % at 5.96 µM;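 active = inhibition above the primary screen's cutoff, its mean inhibition plus 3 SD, cut at about 35% in these data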;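 also: loss of polarization as inhibitors block binding of rhodamine sulfonate ester activity probe; 0% = GSTO1 with DMSO and 100% = wells lacking GSTO1 enzyme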
# LYPLA1 conf: counter-screen for PME1 inhibitors: confirmation of human LYPLA1 inhibitors. recombinant LYPLA1, FP-Rh probe fluorescence polarization. inhibition, % at 5.9 µM. hit rate 69% among 480. shares compounds with LYPLA1 counter. AID 2233;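 active = mean inhibition across replicates above the hit cutoff set in the primary screen, cut at about 15% in these data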;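 also: loss of FP-Rh probe labeling of LYPLA1 seen as lower polarization; 0% = LYPLA1 with DMSO and 100% = wells lacking LYPLA1 enzyme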
# LYPLA2 conf: LYPLA2 (human) inhibition, confirmation counter-screen; shares compounds with LYPLA2 counter; recombinant LYPLA2, FP-Rh probe fluorescence polarization; inhibition, % at 5.9 µM; hit rate 72% among 1,100; AID 2232;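 active = mean inhibition across replicates above the hit cutoff set in the primary screen, cut at about 26% in these data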;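 also: blocked labeling of the enzyme by serine hydrolase FP-Rh probe lowers polarization; 0% = enzyme with DMSO and 100% = wells lacking LYPLA2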
# * = called active by the depositor; · = no result given; + = active, no number. Hits are enriched below; roughly 1.8% of the tested compounds scored in any of these assays.
SMILES,LYPLA1 counter,PME-1 inh,LYPLA2 counter,Fam108B counter,PAD4 FP inh,GSTO1 inh,Fam108b inh conf,GSTO1 inh conf,LYPLA1 conf,others
CCc1cccc(C)c1NC(=S)NCC(c1cccnc1)N1CCOCC1 (stereo not drawn),3.5,0.5,4.5,11.8,-4.7,2.0,·,·,·,
CC1=NN(c2ccccc2)C(=O)/C1=C/c1c(O)n(-c2ccc(F)c(Cl)c2)[nH]c1=O,26.0*,68.0*,13.6,66.8*,-2.0,-49.4,65.4*,·,13.7,Fam108b inh=0.0
COc1ccc(-c2oc(NC(=O)CCl)c(C#N)c2-c2ccc(OC)cc2)cc1,3.4,41.9*,8.3,22.4*,13.7,76.0*,33.7*,86.3*,·,Fam108b inh=20.0
Cc1ccc(OCC(=O)c2cc(C)n(C3CC3)c2C)c([N+](=O)[O-])n1,-2.6,-7.0,11.6,2.5,-5.7,10.4,·,·,·,
Cn1nc(C(=O)OCc2ccc(F)cc2)c2ccccc2c1=O,3.2,4.1,6.2,-1.7,-2.4,-2.3,·,·,·,
O=C(NCCS(=O)(=O)N1CCC2(CC1)OCCO2)c1ccccc1,4.1,-1.8,-1.2,0.4,2.7,1.9,·,·,·,
CCOc1ccc(NC(=S)Nc2ccc3nsnc3c2)cc1,66.2*,51.9*,89.8*,80.0*,75.8*,87.0*,24.9*,81.2*,5.1,LYPLA2 conf=34.0*
Cc1ccc(S(=O)(=O)NCC2CCC(C(=O)NCc3cccnc3)CC2)cc1 (stereo not drawn),-0.5,3.5,5.4,-0.1,-0.5,6.4,·,·,·,
Cc1noc(C)c1COc1ccccc1C(=O)N(C)Cc1ccco1,2.8,3.1,2.6,·,2.5,·,·,·,·,
CCOc1ccc(C2Nc3cccc4cccc(c34)N2)cc1OC,-8.8,4.6,-15.6,25.2*,-2.9,44.6*,9.5,4.9,·,
CC(=O)c1ccc(NC(=O)c2ccc3nc(-c4ccco4)c(-c4ccco4)nc3c2)cc1,-21.7,4.9,-9.1,40.3*,-15.9,67.6*,28.9*,29.0,·,
Cc1ccc(S(=O)(=O)Nc2csc(C)c2C(=O)O)cc1,-0.9,1.7,-3.7,47.4*,-1.5,19.2,2.1,·,·,
Cc1ccc(C(=O)N/N=C/c2ccc(-c3ccc(Br)cc3[N+](=O)[O-])o2)o1,18.3*,53.1*,21.3,19.1*,0.4,65.8*,-5.1,17.1,-3.4,
CN1CC=C2C(C#N)=C(N)C(C#N)(C#N)C(CCc3ccccc3)C2C1 (stereo not drawn),-1.3,2.7,-1.6,1.8,2.5,1.9,·,·,·,
N#CC1=C(N)c2ccccc2CC12CCCCC2,-1.6,-0.6,-0.7,0.7,-2.0,-32.3,·,·,·,
COc1ccc(NS(=O)(=O)c2ccc(N/N=C(\C)c3ccncc3)c([N+](=O)[O-])c2)cc1,-2.1,27.8*,10.1,22.7*,3.6,-55.0,-3.1,·,·,
O=C(O)CCCNc1cc(N2CCN(C(=O)c3ccco3)CC2)c2noc3c2c1C(=O)c1ccccc1-3,18.1*,6.2,14.3,35.3*,-6.8,53.4*,40.8*,30.1,18.5*,Fam108b inh=75.0*
Brc1ccc(C2Nc3cccc4cccc(c34)N2)o1,-12.0,19.1,-10.1,26.1*,5.0,53.5*,8.2,8.3,·,
O=C(O)c1ccc(Cl)c(NC(=S)NC(=O)c2cccc(COc3ccccc3)c2)c1,-8.9,-5.1,9.8,-16.0,-4.8,-9.8,·,·,·,
COc1ccc2nc(C)cc(N/N=C/c3cccc(OC)c3O)c2c1,-0.2,14.3,-11.6,18.9*,-2.8,11.2,-0.8,·,·,
C/C(=N\NC(=O)c1cccc(Cl)c1)C1C(=O)c2ccccc2C1=O,24.3*,4.0,7.0,30.9*,1.0,2.6,34.4*,·,28.4*,
Cc1ccc(CC2CC(=O)N(CCc3ccccc3)C2=O)cc1 (stereo not drawn),4.2,2.0,3.5,0.5,-1.5,2.5,·,·,·,
CN(C)c1ccc(S(=O)(=O)NCC(=O)NCc2ccccc2)cc1[N+](=O)[O-],0.7,5.0,11.9,4.2,2.2,6.0,·,·,·,
CC(=O)c1ccc(S(=O)(=O)N2CCN(C)CC2)cc1,-0.9,2.2,5.1,0.2,-5.3,10.6,·,·,·,
N#Cc1cc([N+](=O)[O-])ccc1Oc1cccc(/C=N/NC(=O)c2cccc(Cl)c2)c1,-19.7,-31.2,18.9,2.3,-1.5,-19.7,·,·,·,
SMILES,LYPLA1 counter,PME-1 inh,LYPLA2 counter,Fam108B counter,PAD4 FP inh,GSTO1 inh,Fam108b inh conf,GSTO1 inh conf,LYPLA1 conf,others
COc1ccc(S(=O)(=O)N(C)c2ccc(C(=O)N3CCN(C)CC3)cc2)cc1,-1.8,0.6,0.0,-0.4,-0.3,1.4,·,·,·,
Cc1ccc(SC2=C(Sc3ccc(C)cc3)C(=O)c3ccccc3C2=O)cc1,0.1,8.1,17.6,22.1*,-9.1,71.3*,10.8,23.8,·,
Cc1c2ccccc2nc2c(F)c(NCCO)c(F)c(F)c12,3.0,4.1,7.6,18.8*,10.6,62.3*,4.4,13.0,·,
COc1cc(N=Nc2cccc(S(N)(=O)=O)c2)c2ccccc2c1N,14.2*,29.7*,18.1,34.0*,-11.2,-6.7,13.5,·,-3.3,
O=C(Nc1c[nH]c(=O)[nH]c1=O)c1cc([N+](=O)[O-])cc([N+](=O)[O-])c1,-5.0,-8.5,0.5,-5.2,1.5,0.8,·,·,·,
O=C1c2ccccc2-c2onc3ccc(NCc4ccco4)c1c23,98.5*,120.2*,118.2*,106.5*,89.3*,99.6*,134.8*,53.3*,100.2*,Fam108b inh=30.0;LYPLA2 conf=120.8*
CC(CN1C(C)CCCC1C)OC(=O)c1cccc(Br)c1 (stereo not drawn),-0.7,0.1,10.5,-3.5,-0.5,3.0,·,·,·,
COc1ccc(CCC(=O)Nc2ccc(C)c([N+](=O)[O-])c2)cc1,-2.1,-2.5,3.4,2.9,1.6,2.0,·,·,·,
Brc1cccc(C2Nc3cccc4cccc(c34)N2)c1,-0.6,17.4,5.8,21.9*,-0.1,40.4*,0.2,8.0,·,
CCN(C[C@H]1N[C@@](CC)(C(=O)OC)[C@H]2C(=O)N(Cc3ccccc3)C(=O)[C@@H]12)S(=O)(=O)c1ccc(C(C)(C)C)cc1,·,·,·,·,-0.1,·,·,·,·,
Cc1ccc(N(C)S(=O)(=O)c2c[nH]c3ccc([N+](=O)[O-])cc23)cc1,-10.1,-6.9,-19.3,-7.7,-3.1,-37.3,·,·,·,
COc1ccc2nc(-c3ccco3)c(-c3ccco3)nc2c1,-3.0,-1.2,4.2,21.4*,2.5,71.9*,53.7*,41.0*,·,Fam108b inh=35.0
Cc1cccc(Nc2nc(-c3ccc(O)cc3O)cs2)n1,-6.6,20.6,-1.0,21.4*,-0.2,1.1,11.0,·,·,
O=C(NCCc1ccc(Cl)cc1)C1CCCN1C(=O)Nc1ccccc1 (stereo not drawn),-0.1,3.8,3.0,30.5*,-0.1,2.8,3.4,·,·,
